Experimental data taken from PubChem BioAssay.
The source made the active and inactive calls.

Assays:
[1] = small molecules captured by biotinylated probe aFSTL3 – biochemical, small-molecule microarray, fluorescence 635/667, stem cell growth factor project, primary screen (AID 1064); conditions: higher = more signal;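 note: measures binding of the biotinylated anti-FSTL3 antibody to printed compounds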
[2] = binders from COS7 lysate, DM2A8 probe, primary screen, torsin A project, cell lysate, small-molecule microarray, fluorescence 635/667 (AID 1065); conditions: higher = more signal, COS7 lysate expressing mutant human TOR1A
[3] = small molecules captured by biotinylated probe aFGF2 – biochemical, small-molecule microarray, fluorescence 635/667, stem cell growth factor project, primary screen (AID 1067); conditions: higher = more signal;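 note: measures binding of biotinylated aFGF2 protein to printed compounds on slides; z-score merges feature fluorescence and signal-to-noise across triplicate slides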
[4] = small molecules captured by biotinylated probe aFGF10 – biochemical, small-molecule microarray, fluorescence 635/667, stem cell growth factor project, primary screen (AID 1071); conditions: higher = more signal;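 note: score merges 667 nm spot intensity and signal to noise from triplicate slides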
[5] = target: Neurogenic locus notch homolog protein 2 (Homo sapiens) (UniProt Q04721); assay: small molecules binding Notch2 protein – biochemical, small-molecule microarray, 635 nm fluorescence, stem cell growth factors, primary screen (AID 1073); conditions: higher = more signal
Neurogenic locus notch homolog protein 2 (Homo sapiens), sequence (Q04721 whole entry, looked up, canonical isoform): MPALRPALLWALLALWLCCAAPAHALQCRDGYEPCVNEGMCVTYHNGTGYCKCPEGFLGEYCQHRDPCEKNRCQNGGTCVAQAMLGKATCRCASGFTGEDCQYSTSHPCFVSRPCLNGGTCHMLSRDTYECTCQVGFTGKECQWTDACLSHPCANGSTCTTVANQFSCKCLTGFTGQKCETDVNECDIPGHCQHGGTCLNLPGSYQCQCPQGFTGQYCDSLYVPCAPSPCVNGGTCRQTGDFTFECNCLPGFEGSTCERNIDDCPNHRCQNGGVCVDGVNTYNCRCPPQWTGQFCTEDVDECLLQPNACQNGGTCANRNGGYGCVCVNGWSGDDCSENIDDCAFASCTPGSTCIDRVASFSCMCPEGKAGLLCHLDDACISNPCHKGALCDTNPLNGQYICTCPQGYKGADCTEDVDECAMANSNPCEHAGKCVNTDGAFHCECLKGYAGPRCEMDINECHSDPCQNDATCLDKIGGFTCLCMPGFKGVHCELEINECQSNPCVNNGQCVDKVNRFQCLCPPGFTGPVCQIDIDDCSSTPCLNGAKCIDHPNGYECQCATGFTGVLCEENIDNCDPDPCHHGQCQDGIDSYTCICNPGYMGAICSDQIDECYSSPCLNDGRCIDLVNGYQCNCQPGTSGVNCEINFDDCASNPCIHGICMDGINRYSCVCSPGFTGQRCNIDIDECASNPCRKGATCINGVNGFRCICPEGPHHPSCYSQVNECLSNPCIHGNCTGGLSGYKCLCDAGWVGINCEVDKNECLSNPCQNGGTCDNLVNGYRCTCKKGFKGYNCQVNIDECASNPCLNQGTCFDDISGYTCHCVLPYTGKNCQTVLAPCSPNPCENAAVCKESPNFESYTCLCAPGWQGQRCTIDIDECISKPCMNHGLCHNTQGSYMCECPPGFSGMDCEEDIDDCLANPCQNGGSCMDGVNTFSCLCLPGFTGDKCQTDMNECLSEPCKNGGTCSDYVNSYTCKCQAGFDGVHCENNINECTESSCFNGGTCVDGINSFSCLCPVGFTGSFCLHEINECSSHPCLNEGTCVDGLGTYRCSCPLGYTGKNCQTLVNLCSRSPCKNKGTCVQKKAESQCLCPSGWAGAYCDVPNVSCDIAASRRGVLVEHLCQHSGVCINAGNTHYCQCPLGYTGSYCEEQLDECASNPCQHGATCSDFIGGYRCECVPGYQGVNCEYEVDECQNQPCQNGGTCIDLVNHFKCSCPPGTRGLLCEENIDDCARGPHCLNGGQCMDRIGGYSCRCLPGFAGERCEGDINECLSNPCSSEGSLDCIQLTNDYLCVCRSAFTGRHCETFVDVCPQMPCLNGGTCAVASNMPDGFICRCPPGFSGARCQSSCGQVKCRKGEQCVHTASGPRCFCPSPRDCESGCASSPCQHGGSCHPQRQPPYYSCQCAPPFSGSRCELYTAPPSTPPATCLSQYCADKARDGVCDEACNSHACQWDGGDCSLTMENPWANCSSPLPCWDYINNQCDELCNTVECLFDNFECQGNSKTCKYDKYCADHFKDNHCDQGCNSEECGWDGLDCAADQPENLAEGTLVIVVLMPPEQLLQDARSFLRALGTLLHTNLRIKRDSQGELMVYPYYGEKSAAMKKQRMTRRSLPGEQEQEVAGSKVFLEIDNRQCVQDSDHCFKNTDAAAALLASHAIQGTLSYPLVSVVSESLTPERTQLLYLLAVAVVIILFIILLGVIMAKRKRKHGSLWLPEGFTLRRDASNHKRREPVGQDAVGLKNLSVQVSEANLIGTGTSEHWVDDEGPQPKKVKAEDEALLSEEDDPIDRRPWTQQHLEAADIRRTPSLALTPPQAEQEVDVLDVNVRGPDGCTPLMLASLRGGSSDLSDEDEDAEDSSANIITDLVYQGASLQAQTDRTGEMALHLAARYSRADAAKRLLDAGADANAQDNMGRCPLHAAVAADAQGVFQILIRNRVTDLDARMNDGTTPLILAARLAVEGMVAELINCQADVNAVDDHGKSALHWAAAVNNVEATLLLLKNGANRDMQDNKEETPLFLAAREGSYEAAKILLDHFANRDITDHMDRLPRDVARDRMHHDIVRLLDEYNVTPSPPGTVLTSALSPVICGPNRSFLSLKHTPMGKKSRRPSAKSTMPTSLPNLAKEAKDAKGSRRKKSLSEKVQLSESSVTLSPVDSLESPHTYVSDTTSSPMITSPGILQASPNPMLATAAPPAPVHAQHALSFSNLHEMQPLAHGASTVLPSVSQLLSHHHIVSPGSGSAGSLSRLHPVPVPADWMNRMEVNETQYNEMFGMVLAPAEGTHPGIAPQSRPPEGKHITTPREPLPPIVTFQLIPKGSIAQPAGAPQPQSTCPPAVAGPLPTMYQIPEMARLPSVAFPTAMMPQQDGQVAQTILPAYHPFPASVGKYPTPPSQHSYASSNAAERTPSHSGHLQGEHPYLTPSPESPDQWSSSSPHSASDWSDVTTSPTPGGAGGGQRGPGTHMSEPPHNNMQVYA

[6] = target: Pro-neuregulin-1, membrane-bound isoform (Homo sapiens) (UniProt Q02297); assay: small molecules binding neuregulin-1 protein – biochemical, small-molecule microarray, fluorescence 635/667, psychiatric disease protein project, primary screen (AID 1075); conditions: NRG1 binding, 635 nm fluorescence, higher = more signal;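 note: score combines 667 nm spot fluorescence with signal to noise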
Pro-neuregulin-1, membrane-bound isoform (Homo sapiens), sequence (Q02297 whole entry, looked up, the tested form may be a part, canonical isoform): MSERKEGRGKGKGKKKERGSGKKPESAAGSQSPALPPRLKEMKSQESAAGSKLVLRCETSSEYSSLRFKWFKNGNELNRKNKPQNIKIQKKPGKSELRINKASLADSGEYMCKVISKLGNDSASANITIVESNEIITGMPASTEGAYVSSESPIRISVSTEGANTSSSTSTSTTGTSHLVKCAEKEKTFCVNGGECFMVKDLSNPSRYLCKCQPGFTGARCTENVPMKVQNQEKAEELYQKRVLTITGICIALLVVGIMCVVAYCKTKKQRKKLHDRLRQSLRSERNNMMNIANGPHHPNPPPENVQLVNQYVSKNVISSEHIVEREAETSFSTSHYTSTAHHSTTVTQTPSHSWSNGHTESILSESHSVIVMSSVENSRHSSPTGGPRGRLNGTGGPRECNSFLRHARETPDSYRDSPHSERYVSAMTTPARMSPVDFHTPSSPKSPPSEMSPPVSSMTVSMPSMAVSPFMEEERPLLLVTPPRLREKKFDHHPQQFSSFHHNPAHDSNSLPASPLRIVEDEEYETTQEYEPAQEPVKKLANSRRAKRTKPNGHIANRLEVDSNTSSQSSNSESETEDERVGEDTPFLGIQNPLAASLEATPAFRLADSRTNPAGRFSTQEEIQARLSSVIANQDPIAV

[7] = test system: Neuregulin-1 EGF-like domain; assay: small molecules binding NRG1 EGF domain – biochemical, small-molecule microarray, 635 nm fluorescence, primary screen (AID 1081); conditions: higher = more signal;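 note: binding of the protein to compounds printed on small-molecule microarray slides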
[8] = FRG1 expression reporter modulators in myotubes – cell-based, C2C12 myotubes, firefly/Renilla luciferase, luminescence, FRG1 inhibition for FSHD, primary screen (AID 1084); conditions: FRG1 promoter luciferase, higher = more signal, called active from +8 up or from −8 down
[9] = small molecules captured by biotinylated probe aFST – biochemical, small-molecule microarray, fluorescence 635/667, stem cell growth factor project, primary screen (AID 1086); conditions: higher = more signal;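 note: score merges 667 nm fluorescence with signal-to-noise of each printed compound spot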
[10] = binders of probe aHhip on microarray, primary screen, stem cell growth factor project, biochemical, small-molecule microarray, fluorescence 635/667 (AID 1087); conditions: higher = more signal;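 note: score merges spot fluorescence at 667nm with spot signal to noise ratio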

Row | SMILES | composite z-score [1] | composite z-score [2] | composite z-score [3] | composite z-score [4] | composite z-score [5] | composite z-score [6] | composite z-score [7] | z-score [8] | composite z-score [9] | composite z-score [10]
1 | C[C@]1(C(=O)NCc2ccccc2)c2ccccc2C(=O)N(Cc2cc(F)cc(C(F)(F)F)c2)[C@H]1c1ccc(CO)cc1 | 0.46 | -0.512 | -0.0894 | -0.0459 | -0.706 | -0.353 | 1.26 | -3.12 (inactive) | -0.344 | -0.0994
2 | O=C1O[C@H](c2ccccc2)[C@H](c2ccccc2)N2[C@H]1[C@@H](C(=O)NC[C@H](O)c1ccccc1)[C@]1(C(=O)Nc3ccc(C#CCCO)cc31)[C@H]2c1ccc(O)cc1 | 0.326 | -0.543 | -0.103 | -0.465 | -0.42 | 0.0538 | -0.51 | 0.08 (inactive) | -0.445 | 0.245
3 | CCCCC=C[C@@H](NC(=O)c1ccc(C(=O)OC)cc1)c1ccccc1 | 0.026 | 0.0108 | -0.116 | 0.213 | 1.31 | 0.919 | 0.903 | 1.86 (inactive) | 0.474 | -0.189
4 | CCOC(=O)[C@H]1C/C=C/C[C@H](C(=O)OCC)C(=O)O[C@H]2[C@@H](OC)O[C@H](CO)[C@@H](OC(=O)Nc3ccc4c(c3)OCO4)[C@@H]2OC1=O | -0.267 | 0.451 | 0.0302 | 0.718 | 0.235 | 1.5 | 1.25 | 0.891 (inactive) | 0.0008 | -0.212
5 | COCCOC(=O)N1C(=O)[C@@]2(c3cc(C#CC4=CCCCC4)ccc31)[C@H](C(=O)NC[C@H](O)c1ccccc1)[C@H]1C(=O)O[C@H](c3ccccc3)[C@H](c3ccccc3)N1[C@@H]2c1ccc(O)cc1 | -0.377 | 0.189 | -0.105 | 0.797 | 1.23 | 0.996 | 1.19 | 0.591 (inactive) | 0.353 | -0.0296
6 | [N-]=[N+]=NCc1ccccc1[C@@H]1OC(c2ccc(OCCCO)cc2)=N[C@]1(Cc1ccccc1)C(=O)N1CCCCC1 | 0.49 | 1.1 | 0.0703 | 1.05 | 1.5 | 1.18 | 1.12 | -1.03 (inactive) | 1.49 | 0.212
7 | C#CCN(C(/C=C/c1ccccc1)CO)C(C(=O)O)c1ccccc1 (stereo not given) | -0.27 | -0.769 | -0.159 | 0.263 | 0.0504 | -0.165 | -0.435 | 1.2 (inactive) | -0.652 | -0.284
8 | CC(C)C[C@@H]1NC(=O)[C@H]2C[C@@H](C(=O)NCCCCCNC(=O)CS)[C@@H](c3cccc(OCCO)c3)N2C1=O | -0.197 | 0.235 | -0.0474 | 0.387 | 1.25 | 1.03 | 1.31 | 0.209 (inactive) | 0.707 | -0.173
9 | COc1ccc(C#Cc2ccc3c(c2)[C@]2(C(=O)N3)[C@H](c3ccc(O)cc3)N3[C@H](c4ccccc4)[C@H](c4ccccc4)OC(=O)[C@H]3[C@@H]2C(=O)NC[C@H](O)c2ccccc2)cc1 | -0.127 | 0.0172 | -0.0599 | 0.776 | 0.757 | 0.563 | 1.15 | 0.72 (inactive) | 0.317 | -0.288
10 | CC(C)Cc1ccc(CN2CC[C@@H](NS(=O)(=O)c3ccccc3)C2)cc1 | -0.402 | 1.96 | -0.192 | -0.188 | -1.43 | -0.163 | -0.0314 | -0.803 (inactive) | -0.459 | -0.132
11 | CC(C)CNC(=O)[C@@]1(c2ccc([N+](=O)[O-])cc2)CC(=O)N(CC23CC4CC(CC(C4)C2)C3)[C@@H]1c1ccc(CO)cc1 | 0.158 | 1.83 | 0.0201 | 0.39 | 0.994 | 0.65 | 1.19 | -2.51 (inactive) | -0.0554 | 0.075
12 | O=C1C2C=CC(C(O)c3cccs3)N(Nc3ccccc3F)C2C(=O)N1c1ccccc1 (stereo not given) | -0.111 | 0.28 | -0.0951 | 0.711 | 0.92 | 1.07 | 1.17 | 0.69 (inactive) | 0.267 | -0.196
13 | COCCOC(=O)N1C(=O)[C@@]2(c3cc(C#CC4=CCCCC4)ccc31)[C@H](C(=O)N1CCc3cc(OC)c(OC)cc3C1)[C@H]1C(=O)O[C@H](c3ccccc3)[C@H](c3ccccc3)N1[C@@H]2c1ccccc1OCCO | 0.243 | 0.0781 | -0.0867 | -0.205 | 0.138 | -0.442 | 1.06 | 0.801 (inactive) | 0.186 | -0.0645
14 | O=C1O[C@@H](c2ccccc2)[C@@H](c2ccccc2)N2[C@@H](c3ccc(OCCO)cc3)[C@]3(C(=O)Nc4ccc(C#CC5=CCCCC5)cc43)[C@@H](C(=O)O)[C@H]12 | 0.44 | 0.681 | -0.0158 | 0.506 | 1.48 | 1.59 | 1.12 | 0.82 (inactive) | 0.492 | 0.0274
15 | COCCOC(=O)N1C(=O)[C@@]2(c3cc(C#CCNC(N)=O)ccc31)[C@H](C(=O)N1CCc3cc(OC)c(OC)cc3C1)[C@H]1C(=O)O[C@H](c3ccccc3)[C@H](c3ccccc3)N1[C@@H]2c1ccc(OCCO)cc1 | -0.222 | 0.388 | -0.0293 | 0.392 | 0.578 | 0.0155 | 0.172 | 0.363 (inactive) | 0.536 | 0.12
16 | COC(=O)[C@@]1(Cc2ccccc2N=[N+]=[N-])COC(c2ccc(OCCCO)cc2)=N1 | 1.34 | 2.03 | -0.0706 | -0.282 | 0.0164 | 1.24 | 1.21 | -0.904 (inactive) | 0.498 | 0.0176
17 | CCN(CC)c1ccc(N2CC=CC34O[C@@H]5C=CCCOC(=O)C5[C@H]3C(=O)N(CCCCCO)[C@@H]4C2=O)cc1 (stereo not given in full) | 0.373 | 2.13 | -0.116 | -0.851 | -0.788 | 1.78 | 1.01 | -0.736 (inactive) | 0.37 | -0.226
18 | O=C(CS)NCCCCCCNC(=O)[C@H]1C[C@H]2C(=O)N3CCC[C@H]3C(=O)N2[C@H]1c1cccc(OCCO)c1 | 0.255 | 0.7 | -0.0802 | 0.635 | 0.698 | 1.23 | 1.4 | 0.865 (inactive) | 0.189 | 0.235
19 | Cc1ccccc1C(O)C1C=CC2C(=O)N(C)C(=O)C2N1N1CCCCC1 (stereo not given) | 0.363 | 0.831 | 0.108 | 1.13 | 1.54 | 1.42 | 1.38 | 0.703 (inactive) | 0.927 | -0.0296
20 | O=C1c2ccccc2[C@@]2(Cc3ccccc3N(Cc3ccccc3)C2=O)[C@H](c2ccc(CO)cc2)N1C1CCCCC1 | -0.382 | -0.832 | -0.152 | -0.0341 | -0.203 | 0.662 | 1.37 | -0.0414 (inactive) | -0.244 | -0.201
21 | CC(C)C(O)C1C=CC2C(=O)N(c3ccccc3)C(=O)C2N1Nc1ccc(C#N)cc1 (stereo not given) | 0.946 | 0.303 | 0.238 | 1.07 | 1.7 | 1.72 | 1.23 | 0.596 (inactive) | 1.49 | -0.168
22 | COC(=O)[C@@]1(Cc2ccccc2)N=C(c2ccc(OCCCO)cc2)O[C@H]1c1ccccc1N=[N+]=[N-] | 0.454 | 2.86 | -0.0667 | 0.123 | 0.784 | 0.657 | 1.33 | 3.69 (inactive) | 0.0183 | -0.201
23 | COC(=O)[C@@]1(Cc2ccc(F)cc2)[C@H]2c3cc(C(=O)N(C)C)n(CCc4ccccn4)c3C[C@H]2CN1C(=O)c1ccccc1 | 0.681 | 0.466 | 0.723 | 0.759 | 1.52 | 0.183 | 1.09 | 1.98 (inactive) | 2.35 | 0.178
24 | COc1ccc(NN2C(C(O)c3ccc(OC)c(OCc4ccccc4)c3)C=CC3C(=O)N(C4CCCCC4)C(=O)C32)cc1 (stereo not given) | 0.243 | -0.116 | 0.136 | 0.395 | 1.56 | 1.4 | 0.936 | 0.0498 (inactive) | 0.857 | 0.0749
25 | Cc1ccc([C@H]2[C@H](C(=O)O)[C@H](Sc3ccccc3)[C@@H](C(C)C)N2S(=O)(=O)c2ccc(C)cc2)cc1 | -0.182 | -0.126 | 0.167 | 0.307 | 1.49 | 1.78 | 0.945 | -2.58 (inactive) | 1.31 | -0.226
26 | O=C1O[C@H](c2ccccc2)[C@H](c2ccccc2)N2[C@H]1[C@@H](C(=O)Nc1nc3ccccc3s1)[C@]1(C(=O)Nc3ccccc31)[C@H]2c1ccc(O)cc1 | -0.423 | 0.108 | -0.0516 | 0.405 | 1.13 | 1.43 | 1.25 | 0.678 (inactive) | 0.521 | -0.149
27 | C=CC(=C)C1=CCO[C@@H]1[C@H]1CCCN1S(=O)(=O)c1ccccc1[N+](=O)[O-] | -0.552 | 0.162 | -0.0716 | 0.138 | 1.07 | 0.832 | 1.01 | -0.788 (inactive) | 0.358 | -0.271
